From PubChem BioAssay (Tox21)
Results filed as inconclusive are left out. Active and inactive are the calls of the source. The call rests on the fitted dose curve; in most records, active means well fitted activation curve with a large enough effect in the repeat runs; inconclusive means weak or mixed curves; inactive means flat fitted curve, though single readings scatter.

assay: A CellTox Green Cytotoxicity Assay to monitor cytotoxicity in HepG2 cells - 8 hour (AID 1224890); settings: CellTox Green fluorescence; series mostly up to 76.8 µM; further: nearly all actives have a fitted effect of over 45% in size
How it was run: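 Real-time, homogeneous cytotoxicity readout: dead-cell DNA staining by CellTox Green in HepG2 monolayers, fluorescence measured at timed intervals up to 40 h of continuous compound exposure.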

| Structure (SMILES) | outcome |
| --- | --- |
| CC(C)(C)c1cc(Cc2cc(C(C)(C)C)c(O)c(C(C)(C)C)c2)cc(C(C)(C)C)c1O | inactive |
| COC(=O)c1cccnc1 | inactive |
| CCCCCCC=O | inactive |
| CCCCC(C=O)CC (stereo not drawn) | inactive |
| CC(O)CC(C)(C)O (stereo not drawn) | inactive |
| O=c1[nH]cnc2[nH]ncc12 | inactive |
| CCCCCCCCCCCCCCCC(=O)OC(C)C | inactive |
| CC(=O)OC1CC(C)OC(C)O1 (stereo not drawn) | inactive |
| CC1(C)NC(=O)NC1=O | inactive |
| Clc1ccccn1 | inactive |
| CC(=O)OCCOC(C)=O | inactive |
| CCc1ccccc1CC | inactive |
| CC(C)OC(=O)COc1ccc(Cl)cc1Cl | inactive |
| COc1ccc(N)c(C)c1 | inactive |
| c1ccc2c(c1)Cc1ccccc1-2 | inactive |
| CC(C)(Oc1ccc(CCNC(=O)c2ccc(Cl)cc2)cc1)C(=O)O | inactive |
| O=C1C(c2[nH]c3ccccc3c2O)=Nc2ccccc21 | inactive |
| O=C(OCC1CCC2OC2C1)C1CCC2OC2C1 (stereo not drawn) | inactive |
| CCCCCCCCCCCCCCCCO | inactive |

| Structure (SMILES) | outcome |
| --- | --- |
| O=C(O)Cn1c(=O)n(Cc2ccc(Br)cc2F)c(=O)c2ccc(Cl)cc21 | inactive |
| CCCCCCCC=O | inactive |
| C[C@]12CCC(=O)C=C1CC[C@@H]1[C@@H]2[C@@H](O)C[C@@]2(C)[C@H]1CC[C@]2(O)C(=O)CO | inactive |
| CCOCCOCCOCCO | inactive |
| C[Si]1(C)O[Si](C)(C)O[Si](C)(C)O[Si](C)(C)O1 | inactive |
| N[C@H](Cc1c[nH]c2ccccc12)C(=O)O | inactive |
| O=C(O)c1ccc(S(=O)(=O)N(Cl)Cl)cc1 | inactive |
| CC(=O)OCc1ccccc1 | inactive |
| COc1ccc(CCC(C)=O)cc1 | inactive |
| CC1(C)OC[C@@H]2O[C@@]3(C(=O)O)OC(C)(C)O[C@H]3[C@@H]2O1 | inactive |
| CCNC(=S)NCC | inactive |
| CN(C)c1ccc(O)c2c1C[C@H]1C[C@H]3[C@H](N(C)C)C(=O)C(C(N)=O)=C(O)[C@@]3(O)C(=O)C1=C2O | inactive |
| Cc1ccc(C(C)C)c(O)c1 | inactive |
| OCc1cccc(Oc2ccccc2)c1 | inactive |
| CCCOC(=O)c1ccccc1 | inactive |
| CNC(=S)N(C)C | inactive |
| C=CC[N+](C)(C)CC=C | inactive |
| NCCN1CCNCC1 | inactive |
| CCCCCCCCCCN | inactive |
